Hit rate of the full screen: of about 3,200 compounds, about 300 (9.4%) showed activity. Only a selection was taken, and actives are over-represented in it overall.
System: A673/TR/shEF
Experiment: cell viability (LOESS-normalised, relative to median of negative controls) (log2 ratio); higher = more viable cells (less compound effect), active = hit call of the paper (over 3 MAD below the median)
Details: treatment time: 72 h
Summary of the method: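 For three days, A673/TR/shEF Ewing sarcoma cells in 384-well plates (1,500 per well) were treated with library compounds at two or more concentrations or with DMSO controls, after doxycycline had been added or withheld 24 h beforehand to induce EWS-FLI1 shRNA knockdown. Viability was read by CellTiter-Glo luminescence on an Envision reader. The data were LOESS-corrected per plate, divided by the median of negative controls and log2-transformed.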

[1] = 0.25 µM, library screen: screen1, EWS-FLI1 expression: high (no doxycycline)
[2] = 0.25 µM, library screen: screen1, EWS-FLI1 expression: low (doxycycline-induced shRNA knockdown)
[3] = 2.5 µM, library screen: screen1, EWS-FLI1 expression: high (no doxycycline)
[4] = 2.5 µM, library screen: screen1, EWS-FLI1 expression: low (doxycycline-induced shRNA knockdown)
[5] = 0.103 µM, library screen: screen3, EWS-FLI1 expression: high (no doxycycline)
[6] = 0.103 µM, library screen: screen3, EWS-FLI1 expression: low (doxycycline-induced shRNA knockdown)
[7] = 0.308 µM, library screen: screen3, EWS-FLI1 expression: high (no doxycycline)
[8] = 0.308 µM, library screen: screen3, EWS-FLI1 expression: low (doxycycline-induced shRNA knockdown)
[9] = 0.926 µM, library screen: screen3, EWS-FLI1 expression: high (no doxycycline)
[10] = 0.926 µM, library screen: screen3, EWS-FLI1 expression: low (doxycycline-induced shRNA knockdown)
[11] = 2.8 µM, library screen: screen3, EWS-FLI1 expression: high (no doxycycline)
[12] = 2.8 µM, library screen: screen3, EWS-FLI1 expression: low (doxycycline-induced shRNA knockdown)
[13] = 8.3 µM, library screen: screen3, EWS-FLI1 expression: high (no doxycycline)
[14] = 8.3 µM, library screen: screen3, EWS-FLI1 expression: low (doxycycline-induced shRNA knockdown)
[15] = 25 µM, library screen: screen3, EWS-FLI1 expression: high (no doxycycline)
[16] = 25 µM, library screen: screen3, EWS-FLI1 expression: low (doxycycline-induced shRNA knockdown)

Measured: cell viability (log2)

CC12CCCC(O)(C1)C1CC(C)(C)C1CC2 (stereo not given)
inactive: [1] 0.066 | [2] -0.02 | [3] 0.0972 | [4] 0.0732

Oc1ccc2c(c1)OC[C@H]1c3cc4c(cc3O[C@@H]21)OCO4
inactive: [1] 0.0543 | [2] -0.104 | [3] 0.119 | [4] 0.0894

Oc1ccc([C@@H]2Oc3ccc(O)cc3[C@@H]3CCC[C@@H]32)cc1
inactive: [5] -0.0128 | [6] 0.0648 | [7] -0.0264 | [8] -0.0313 | [9] -0.0384 | [10] 0.0122 | [11] -0.0259 | [12] 0.00446 | [13] -0.0456 | [14] 0.0022 | [16] -0.0464
active: [15] -0.181

Oc1ccc([C@H]2Oc3cc(O)cc(O)c3C[C@H]2O)cc1
inactive: [1] 0.0303 | [2] -0.000667 | [3] 0.0839 | [4] -0.00856

COc1cc(CN2CCN(Cc3cccc(OC)c3OC)CC2)c([N+](=O)[O-])cc1OC
inactive: [1] 0.00876 | [2] 0.0541 | [3] 0.119 | [4] -0.0278

CC1(C)OC(=O)CC(O)[C@@]2(C)C1CC(=O)[C@]1(C)C2CCC2(C)C(c3ccoc3)OC(=O)[C@H]3O[C@]321 (stereo not given in full)
inactive: [1] 0.0277 | [2] 0.0481 | [3] 0.0671 | [4] 0.0691

C[C@]12CCC3c4ccc(OC(=O)CCC(=O)O)cc4CCC3C1CCC2=O (stereo not given in full)
inactive: [1] 0.126 | [2] 0.0832 | [3] 0.102 | [4] 0.0823

C=C/C(C)=C\C[C@@H]1[C@@]2(C)CCCC(C)(C)[C@@H]2CC[C@@]1(C)O
inactive: [1] 0.0522 | [2] 0.0309 | [3] 0.126 | [4] 0.0611

C[C@]12CC[C@@H]3c4ccc(O)cc4CC[C@H]3[C@@H]1CC[C@@H]2O
inactive: [5] 0.029 | [6] -0.00908 | [1] 0.122 | [2] 0.00576 | 0.25 µM, library screen: screen2, EWS-FLI1 expression: high (no doxycycline) 0.147 | 0.25 µM, library screen: screen2, EWS-FLI1 expression: low (doxycycline-induced shRNA knockdown) 0.0497 | [7] 0.101 | [8] 0.0915 | [9] 0.111 | [10] 0.0539 | [3] 0.0979 | [4] 0.0174 | 2.5 µM, library screen: screen2, EWS-FLI1 expression: high (no doxycycline) 0.0738 | 2.5 µM, library screen: screen2, EWS-FLI1 expression: low (doxycycline-induced shRNA knockdown) 0.0113 | [11] 0.127 | [12] 0.0786 | [13] 0.135 | [14] 0.0545 | [15] 0.166 | [16] 0.0719

Source: the supplement of paper PMC6089552
